Results on nine compounds are retold here after PubChem BioAssay (NCI).

“And” between values parts separate entries of the source, which are not always exact repeats. Equal entries are not always repeated. The panel holds about 83,000 compounds, 20% with a hit somewhere; the sample as a whole holds those more often.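 Single-concentration screen, 48 h exposure, 96-well plates. Endpoint: percent growth. Below 10 = active.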 The source made the active and inactive calls.

Test systems include SR leukemia; RPMI-8226 leukemia; OVCAR-8 ovarian; OVCAR-5 ovarian; OVCAR-4 ovarian; SK-OV-3 ovarian; IGROV1 ovarian; OVCAR-3 ovarian; HS 578T breast; NCI/ADR-RES ovarian.
Common to all, as to assay: NCI-60 one-dose screen, 48 h (100 = growth as untreated, 0 = no growth, -100 = all killed)
Details in all cases: 10 µM unless noted

For `Cn1c(=O)c2[nH]c(CCCCCCCCc3nc4ccccc4[nH]3)nc2n(C)c1=O`, the growth in the experiment on SR leukemia is 43.5% (inactive) and 45.4% (inactive); with RPMI-8226 leukemia it was 52.2% (inactive); in the experiment on OVCAR-8 ovarian, 58.9% (inactive) and 69.2% (inactive); with OVCAR-5 ovarian, 106% (inactive) and 91.2% (inactive); in the experiment on OVCAR-4 ovarian it was 23.5% (inactive) and 50.2% (inactive); in the experiment on SK-OV-3 ovarian, 95.4% (inactive) and 94% (inactive). Besides, the growth in the experiment with IGROV1 ovarian is 100% (inactive) and 85.9% (inactive); in the experiment on OVCAR-3 ovarian it was 88.1% (inactive) and 66.6% (inactive); in the experiment with HS 578T breast, 109% (inactive) and 85.6% (inactive); in the experiment on NCI/ADR-RES ovarian, 87.6% (inactive) and 94.4% (inactive).

On to `O=C(c1ccc(Cl)cc1)C(NCCO)c1ccc(Cl)cc1` (stereo not given), for which the growth is 92.8% (inactive) and 88.1% (inactive) with SR leukemia; 79.3% (inactive) and 113% (inactive) in the experiment on RPMI-8226 leukemia; 99.2% (inactive) and 99.8% (inactive) in the experiment on OVCAR-8 ovarian; 108% (inactive) and 99.5% (inactive) in the experiment with OVCAR-5 ovarian; 103% (inactive) in the experiment with OVCAR-4 ovarian; 107% (inactive) and 98.2% (inactive) in the experiment on SK-OV-3 ovarian. The growth is 88.5% (inactive) and 91.7% (inactive) in the experiment with IGROV1 ovarian; 104% (inactive) and 101% (inactive) in the experiment with OVCAR-3 ovarian; 101% (inactive) and 117% (inactive) in the experiment with HS 578T breast; 98.1% (inactive) and 98% (inactive) with NCI/ADR-RES ovarian.

As to `CCCCCCCCCCCCCCCCOc1ccc(C)cc1`, the growth in the experiment on SR leukemia was 97.9% (inactive); with RPMI-8226 leukemia, 118% (inactive); with OVCAR-8 ovarian it was 106% (inactive); in the experiment on OVCAR-5 ovarian, 99.9% (inactive); with OVCAR-4 ovarian, 99.8% (inactive); with SK-OV-3 ovarian, 108% (inactive). Besides, the growth in the experiment with IGROV1 ovarian was 127% (inactive); in the experiment with OVCAR-3 ovarian, 108% (inactive); in the experiment on HS 578T breast, 110% (inactive); in the experiment on NCI/ADR-RES ovarian it was 103% (inactive).

With `NC(=O)NO`, the growth with SR leukemia was 54.6% (inactive); in the experiment with RPMI-8226 leukemia it was 98.8% (inactive) and 42.1% (inactive); in the experiment with OVCAR-8 ovarian, 99.8% (inactive); with OVCAR-5 ovarian, 108% (inactive) and 45.8% (inactive); in the experiment with OVCAR-4 ovarian it was 105% (inactive) and 59.5% (inactive); in the experiment on SK-OV-3 ovarian, 107% (inactive) and 56.4% (inactive). The growth with IGROV1 ovarian was 104% (inactive) and 47% (inactive); with OVCAR-3 ovarian, 110% (inactive) and 70.1% (inactive); in the experiment with HS 578T breast it was 109% (inactive) and -24.6% (active); in the experiment on NCI/ADR-RES ovarian, 99.4% (inactive) and 87.4% (inactive).

Consider `CC(C)C(=O)Nc1ccc([N+](=O)[O-])c(C(F)(F)F)c1`, for which the growth was 76.4% (inactive) and 88.4% (inactive) in the experiment with SR leukemia; 63.9% (inactive) with RPMI-8226 leukemia; 101% (inactive) and 56.1% (inactive) with OVCAR-8 ovarian; 90.4% (inactive) in the experiment on OVCAR-5 ovarian; 83.1% (inactive) and 92.5% (inactive) in the experiment on OVCAR-4 ovarian; 80.2% (inactive) and 99.6% (inactive) with SK-OV-3 ovarian. Besides, the growth in the experiment on IGROV1 ovarian was 94.5% (inactive) and 5.73% (active); in the experiment on OVCAR-3 ovarian, 86.3% (inactive) and 98.2% (inactive); in the experiment with HS 578T breast, 101% (inactive) and 85.4% (inactive); with NCI/ADR-RES ovarian, 86.2% (inactive) and 96% (inactive).

For `COc1ccccc1NC(=O)OCC#CCOC(=O)Nc1ccccc1OC`, the growth with SR leukemia is 88% (inactive) and 61.5% (inactive); in the experiment with RPMI-8226 leukemia it was 90.2% (inactive) and 72.3% (inactive); in the experiment with OVCAR-8 ovarian, 106% (inactive) and 97.6% (inactive); in the experiment with OVCAR-5 ovarian it was 98.9% (inactive) and 98.3% (inactive); with OVCAR-4 ovarian it was 99.2% (inactive) and 94% (inactive); in the experiment with SK-OV-3 ovarian it was 104% (inactive) and 94.8% (inactive). The growth was 108% (inactive) and 83.5% (inactive) in the experiment on IGROV1 ovarian; 127% (inactive) and 86.4% (inactive) with OVCAR-3 ovarian; 99.7% (inactive) and 76.3% (inactive) in the experiment with HS 578T breast; 98.7% (inactive) and 92.7% (inactive) in the experiment with NCI/ADR-RES ovarian.

Take `Oc1ccc(/C=C/c2ccccc2)cc1`: the growth in the experiment with SR leukemia was 48.6% (inactive) and 69.6% (inactive); with RPMI-8226 leukemia it was 61.3% (inactive) and 81.8% (inactive); with OVCAR-8 ovarian, 66.2% (inactive) and 50.5% (inactive); in the experiment with OVCAR-5 ovarian, 97.5% (inactive) and 140% (inactive); with OVCAR-4 ovarian, 61.5% (inactive); in the experiment with SK-OV-3 ovarian it was 94.8% (inactive) and 99.4% (inactive). Moreover, the growth in the experiment on IGROV1 ovarian is 57.5% (inactive) and 59.9% (inactive); in the experiment on OVCAR-3 ovarian, 79.1% (inactive) and 76.5% (inactive); in the experiment on HS 578T breast, 86.7% (inactive); in the experiment with NCI/ADR-RES ovarian, 43.5% (inactive) and 41.6% (inactive).

Take `CCNC(=O)Nc1ccc(-c2nc3c(c(N4CCOC[C@@H]4C)n2)CCN(C2COC2)C3)cc1`: the growth was 47.9% (inactive) and 11.8% (inactive) in the experiment with SR leukemia; 23.3% (inactive) and 6.21% (active) with RPMI-8226 leukemia; 48% (inactive) and 0.436% (active) with OVCAR-8 ovarian; 46.7% (inactive) and 23.1% (inactive) in the experiment with OVCAR-5 ovarian; 23.1% (inactive) and -13% (active) in the experiment on OVCAR-4 ovarian; 13.9% (inactive) and -35% (active) in the experiment with SK-OV-3 ovarian. Moreover, the growth was 15.2% (inactive) and -12.9% (active) with IGROV1 ovarian; 40.4% (inactive) and 16% (inactive) in the experiment with OVCAR-3 ovarian; 1.21% (active) with HS 578T breast; 90.4% (inactive) and 12.4% (inactive) in the experiment with NCI/ADR-RES ovarian.

Take `COc1ccc(S(=O)(=O)N2CCOCC2)cc1NC(=O)c1[nH]c(C)c2c1CCCCC2=O`: the growth is 113% (inactive) and 64.4% (inactive) in the experiment with SR leukemia; 104% (inactive) and 21.5% (inactive) with RPMI-8226 leukemia; 99.6% (inactive) and 61.7% (inactive) with OVCAR-8 ovarian; 102% (inactive) and 66.8% (inactive) with OVCAR-5 ovarian; 114% (inactive) and 59.2% (inactive) in the experiment with OVCAR-4 ovarian; 103% (inactive) with SK-OV-3 ovarian. For the same compound, the growth in the experiment on IGROV1 ovarian is 108% (inactive) and 47.1% (inactive); with OVCAR-3 ovarian, 111% (inactive) and 68% (inactive); in the experiment on HS 578T breast, 91.8% (inactive) and 23.1% (inactive); with NCI/ADR-RES ovarian, 107% (inactive) and 79.1% (inactive).
